Legend:
[1] = biological target: High affinity nerve growth factor receptor (Homo sapiens) (UniProt P04629); conditions: at 1 µM;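 note: each value is the mean percent inhibition of TRKA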
[2] = biological target: BDNF/NT-3 growth factors receptor (Homo sapiens) (UniProt Q16620); conditions: at 0.1 µM
[3] = biological target: BDNF/NT-3 growth factors receptor (Homo sapiens) (UniProt Q16620); conditions: at 1 µM
[4] = biological target: NT-3 growth factor receptor (Homo sapiens) (UniProt Q16288); conditions: at 0.1 µM
[5] = biological target: NT-3 growth factor receptor (Homo sapiens) (UniProt Q16288); conditions: at 1 µM
[6] = biological target: T1, Tyrosine-protein kinase TXK (Homo sapiens) (UniProt P42681); conditions: at 0.1 µM
T1 sequence (whole entry): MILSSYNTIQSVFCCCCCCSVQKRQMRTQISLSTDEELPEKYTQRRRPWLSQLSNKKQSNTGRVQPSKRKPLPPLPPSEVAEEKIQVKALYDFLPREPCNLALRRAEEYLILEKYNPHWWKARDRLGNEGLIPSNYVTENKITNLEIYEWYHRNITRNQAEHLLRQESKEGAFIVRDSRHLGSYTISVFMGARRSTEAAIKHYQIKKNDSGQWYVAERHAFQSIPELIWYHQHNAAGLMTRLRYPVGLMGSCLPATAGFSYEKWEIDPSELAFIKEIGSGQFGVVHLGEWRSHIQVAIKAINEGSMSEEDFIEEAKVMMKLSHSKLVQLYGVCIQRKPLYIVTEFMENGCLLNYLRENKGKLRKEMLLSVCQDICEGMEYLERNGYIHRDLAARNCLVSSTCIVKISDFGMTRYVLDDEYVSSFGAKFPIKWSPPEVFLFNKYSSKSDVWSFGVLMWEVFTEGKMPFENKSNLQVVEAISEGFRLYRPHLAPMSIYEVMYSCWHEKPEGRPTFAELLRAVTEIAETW

[7] = biological target: T1, Tyrosine-protein kinase TXK (Homo sapiens); conditions: at 1 µM
[8] = biological target: Non-receptor tyrosine-protein kinase TYK2 (Homo sapiens) (UniProt P29597); conditions: at 0.1 µM;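 note: each value is a mean of the inhibition readings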
[9] = biological target: T2, Dual specificity protein kinase TTK (Homo sapiens) (UniProt P33981); conditions: at 1 µM;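 note: reported figures are mean TTK inhibition at 1 µM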
T2 sequence (whole entry): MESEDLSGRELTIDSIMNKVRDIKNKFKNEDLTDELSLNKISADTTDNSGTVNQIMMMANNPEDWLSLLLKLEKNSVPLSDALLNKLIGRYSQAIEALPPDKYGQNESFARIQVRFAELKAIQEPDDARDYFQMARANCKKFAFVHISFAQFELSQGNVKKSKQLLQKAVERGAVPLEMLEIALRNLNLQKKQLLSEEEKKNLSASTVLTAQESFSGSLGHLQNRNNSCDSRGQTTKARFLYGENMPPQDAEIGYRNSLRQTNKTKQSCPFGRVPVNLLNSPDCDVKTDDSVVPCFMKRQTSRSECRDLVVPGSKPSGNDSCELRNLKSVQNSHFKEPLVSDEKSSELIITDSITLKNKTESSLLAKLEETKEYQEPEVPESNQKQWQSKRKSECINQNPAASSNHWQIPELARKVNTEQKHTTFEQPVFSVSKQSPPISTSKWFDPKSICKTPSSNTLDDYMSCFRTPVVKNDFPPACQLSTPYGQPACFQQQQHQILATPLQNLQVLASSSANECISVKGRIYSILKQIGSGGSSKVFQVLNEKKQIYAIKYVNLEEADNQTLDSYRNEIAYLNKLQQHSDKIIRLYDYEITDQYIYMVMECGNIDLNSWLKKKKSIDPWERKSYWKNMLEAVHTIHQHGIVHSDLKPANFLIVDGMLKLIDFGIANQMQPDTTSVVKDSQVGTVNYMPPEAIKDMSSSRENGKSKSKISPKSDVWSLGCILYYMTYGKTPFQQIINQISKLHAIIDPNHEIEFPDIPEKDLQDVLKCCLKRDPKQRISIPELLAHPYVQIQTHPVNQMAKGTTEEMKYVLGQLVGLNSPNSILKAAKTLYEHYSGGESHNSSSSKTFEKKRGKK

[10] = biological target: T3, Aurora kinase A (Homo sapiens) (UniProt O14965); conditions: at 0.1 µM
T3 sequence (whole entry): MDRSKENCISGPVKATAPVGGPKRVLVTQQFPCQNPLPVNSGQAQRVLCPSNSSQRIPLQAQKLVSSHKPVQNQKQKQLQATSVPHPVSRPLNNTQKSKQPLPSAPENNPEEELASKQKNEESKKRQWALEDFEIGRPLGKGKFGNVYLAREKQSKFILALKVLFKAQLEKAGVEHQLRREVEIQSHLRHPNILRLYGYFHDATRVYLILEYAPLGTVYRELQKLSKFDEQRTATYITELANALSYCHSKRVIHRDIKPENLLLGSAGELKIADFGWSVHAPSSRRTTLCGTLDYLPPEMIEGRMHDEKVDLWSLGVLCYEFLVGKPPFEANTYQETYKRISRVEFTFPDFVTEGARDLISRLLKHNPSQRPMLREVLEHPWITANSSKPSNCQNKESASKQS

[11] = biological target: T3, Aurora kinase A (Homo sapiens); conditions: at 1 µM
[12] = biological target: Aurora kinase B (Homo sapiens) (UniProt Q96GD4); conditions: at 0.1 µM
[13] = biological target: Aurora kinase B (Homo sapiens) (UniProt Q96GD4); conditions: at 1 µM
[14] = biological target: T4, Aurora kinase C (Homo sapiens) (UniProt Q9UQB9); conditions: at 0.1 µM
T4 sequence (whole entry): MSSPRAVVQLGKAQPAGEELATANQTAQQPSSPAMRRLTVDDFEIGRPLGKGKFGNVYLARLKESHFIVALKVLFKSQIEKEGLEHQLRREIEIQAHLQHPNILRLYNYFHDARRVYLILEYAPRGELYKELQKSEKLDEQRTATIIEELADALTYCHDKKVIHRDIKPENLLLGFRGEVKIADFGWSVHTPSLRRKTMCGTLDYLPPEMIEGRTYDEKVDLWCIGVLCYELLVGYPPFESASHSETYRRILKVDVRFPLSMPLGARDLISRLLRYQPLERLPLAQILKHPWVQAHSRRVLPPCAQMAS

[15] = biological target: T4, Aurora kinase C (Homo sapiens); conditions: at 1 µM
[16] = biological target: Serine/threonine-protein kinase 10 (Homo sapiens) (UniProt O94804); conditions: at 0.1 µM
[17] = biological target: Serine/threonine-protein kinase 10 (Homo sapiens) (UniProt O94804); conditions: at 1 µM
[18] = biological target: T5, Mitogen-activated protein kinase kinase kinase kinase 2 (Homo sapiens) (UniProt Q12851); conditions: at 0.1 µM
T5 sequence (whole entry): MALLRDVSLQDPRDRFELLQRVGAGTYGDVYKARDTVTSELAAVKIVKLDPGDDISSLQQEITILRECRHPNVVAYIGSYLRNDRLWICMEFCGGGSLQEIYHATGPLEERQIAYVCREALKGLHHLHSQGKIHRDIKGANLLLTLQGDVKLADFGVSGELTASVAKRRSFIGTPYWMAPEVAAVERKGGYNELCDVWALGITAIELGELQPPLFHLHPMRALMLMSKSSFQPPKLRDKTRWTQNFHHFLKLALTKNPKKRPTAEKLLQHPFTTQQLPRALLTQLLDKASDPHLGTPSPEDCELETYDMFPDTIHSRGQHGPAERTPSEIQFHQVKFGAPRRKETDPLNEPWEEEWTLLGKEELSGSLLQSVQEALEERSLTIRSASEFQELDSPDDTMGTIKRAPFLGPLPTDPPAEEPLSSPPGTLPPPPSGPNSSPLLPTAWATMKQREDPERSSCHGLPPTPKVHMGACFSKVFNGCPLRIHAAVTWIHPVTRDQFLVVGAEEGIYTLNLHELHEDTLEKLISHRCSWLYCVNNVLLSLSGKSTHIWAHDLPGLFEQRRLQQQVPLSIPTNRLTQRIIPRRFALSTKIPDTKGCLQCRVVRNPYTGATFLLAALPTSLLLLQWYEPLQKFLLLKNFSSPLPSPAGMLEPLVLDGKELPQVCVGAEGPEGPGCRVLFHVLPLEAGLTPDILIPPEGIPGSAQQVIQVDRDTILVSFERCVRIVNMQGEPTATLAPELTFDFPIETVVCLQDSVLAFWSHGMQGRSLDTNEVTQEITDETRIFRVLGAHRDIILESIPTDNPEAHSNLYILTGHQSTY

[19] = biological target: T5, Mitogen-activated protein kinase kinase kinase kinase 2 (Homo sapiens); conditions: at 1 µM
[20] = biological target: Mitogen-activated protein kinase kinase kinase kinase 4 (Homo sapiens) (UniProt O95819); conditions: at 0.1 µM
Mitogen-activated protein kinase kinase kinase kinase 4 (Homo sapiens), sequence (O95819 2-1239 limits assumed): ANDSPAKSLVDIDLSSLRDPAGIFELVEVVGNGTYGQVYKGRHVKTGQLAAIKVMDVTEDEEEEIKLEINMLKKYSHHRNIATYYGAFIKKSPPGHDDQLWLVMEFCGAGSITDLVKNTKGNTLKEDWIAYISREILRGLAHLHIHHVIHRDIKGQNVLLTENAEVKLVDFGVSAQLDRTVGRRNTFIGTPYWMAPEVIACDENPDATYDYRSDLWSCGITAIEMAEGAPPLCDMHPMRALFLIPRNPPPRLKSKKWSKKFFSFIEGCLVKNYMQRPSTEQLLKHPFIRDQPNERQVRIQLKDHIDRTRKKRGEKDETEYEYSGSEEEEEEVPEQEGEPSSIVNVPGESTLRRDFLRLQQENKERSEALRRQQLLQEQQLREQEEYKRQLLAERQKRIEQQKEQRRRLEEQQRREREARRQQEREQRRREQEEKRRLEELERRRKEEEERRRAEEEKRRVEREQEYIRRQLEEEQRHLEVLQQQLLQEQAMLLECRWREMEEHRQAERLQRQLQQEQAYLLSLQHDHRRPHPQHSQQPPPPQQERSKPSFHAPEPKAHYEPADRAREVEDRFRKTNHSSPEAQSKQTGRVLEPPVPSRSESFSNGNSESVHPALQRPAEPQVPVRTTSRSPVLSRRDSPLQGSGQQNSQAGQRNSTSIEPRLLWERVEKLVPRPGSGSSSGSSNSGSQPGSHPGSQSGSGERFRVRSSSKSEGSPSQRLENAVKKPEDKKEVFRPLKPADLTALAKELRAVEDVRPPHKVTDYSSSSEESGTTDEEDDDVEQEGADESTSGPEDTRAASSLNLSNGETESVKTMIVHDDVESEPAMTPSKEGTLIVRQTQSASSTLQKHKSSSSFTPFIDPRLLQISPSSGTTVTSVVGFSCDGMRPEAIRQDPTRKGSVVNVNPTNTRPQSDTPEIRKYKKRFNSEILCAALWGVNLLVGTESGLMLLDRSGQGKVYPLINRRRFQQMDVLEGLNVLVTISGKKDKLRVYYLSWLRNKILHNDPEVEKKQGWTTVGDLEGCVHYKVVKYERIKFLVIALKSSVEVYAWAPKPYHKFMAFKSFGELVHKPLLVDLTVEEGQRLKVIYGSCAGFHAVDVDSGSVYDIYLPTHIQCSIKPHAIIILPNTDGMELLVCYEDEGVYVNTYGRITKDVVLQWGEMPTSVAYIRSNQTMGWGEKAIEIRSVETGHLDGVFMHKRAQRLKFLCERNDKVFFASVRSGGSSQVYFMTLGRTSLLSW

NT-3 growth factor receptor (Homo sapiens), sequence (Q16288 32-839 limits assumed): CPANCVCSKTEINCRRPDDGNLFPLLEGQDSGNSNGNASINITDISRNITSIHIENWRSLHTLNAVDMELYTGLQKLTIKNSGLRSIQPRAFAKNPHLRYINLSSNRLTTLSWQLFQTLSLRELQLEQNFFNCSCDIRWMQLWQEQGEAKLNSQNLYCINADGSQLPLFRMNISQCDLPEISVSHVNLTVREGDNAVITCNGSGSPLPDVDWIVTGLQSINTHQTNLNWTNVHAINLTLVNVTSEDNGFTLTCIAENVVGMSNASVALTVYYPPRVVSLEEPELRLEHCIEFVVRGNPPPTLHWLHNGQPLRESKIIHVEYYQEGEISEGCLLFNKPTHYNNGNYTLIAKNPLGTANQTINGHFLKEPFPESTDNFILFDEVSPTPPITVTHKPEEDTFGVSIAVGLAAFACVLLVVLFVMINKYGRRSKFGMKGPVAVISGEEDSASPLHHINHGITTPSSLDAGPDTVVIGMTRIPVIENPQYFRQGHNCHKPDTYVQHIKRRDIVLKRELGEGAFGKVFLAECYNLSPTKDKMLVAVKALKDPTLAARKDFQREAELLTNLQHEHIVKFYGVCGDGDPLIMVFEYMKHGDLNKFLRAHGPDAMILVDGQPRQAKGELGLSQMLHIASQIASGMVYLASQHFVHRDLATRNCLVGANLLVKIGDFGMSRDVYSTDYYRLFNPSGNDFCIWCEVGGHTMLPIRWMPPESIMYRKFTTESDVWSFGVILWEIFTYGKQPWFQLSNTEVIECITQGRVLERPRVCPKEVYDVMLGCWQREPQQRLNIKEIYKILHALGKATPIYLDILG
Aurora kinase B (Homo sapiens), sequence (Q96GD4 whole entry): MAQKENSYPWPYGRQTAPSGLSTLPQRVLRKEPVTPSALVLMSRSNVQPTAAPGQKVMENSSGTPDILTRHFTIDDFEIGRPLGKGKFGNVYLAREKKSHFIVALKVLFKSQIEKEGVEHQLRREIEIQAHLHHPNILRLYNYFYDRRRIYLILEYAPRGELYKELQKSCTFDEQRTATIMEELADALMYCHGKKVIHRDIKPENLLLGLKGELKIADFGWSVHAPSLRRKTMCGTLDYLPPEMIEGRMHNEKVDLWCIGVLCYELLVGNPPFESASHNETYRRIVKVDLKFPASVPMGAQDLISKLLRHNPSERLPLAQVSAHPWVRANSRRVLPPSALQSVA
Serine/threonine-protein kinase 10 (Homo sapiens), sequence (O94804 whole entry, looked up): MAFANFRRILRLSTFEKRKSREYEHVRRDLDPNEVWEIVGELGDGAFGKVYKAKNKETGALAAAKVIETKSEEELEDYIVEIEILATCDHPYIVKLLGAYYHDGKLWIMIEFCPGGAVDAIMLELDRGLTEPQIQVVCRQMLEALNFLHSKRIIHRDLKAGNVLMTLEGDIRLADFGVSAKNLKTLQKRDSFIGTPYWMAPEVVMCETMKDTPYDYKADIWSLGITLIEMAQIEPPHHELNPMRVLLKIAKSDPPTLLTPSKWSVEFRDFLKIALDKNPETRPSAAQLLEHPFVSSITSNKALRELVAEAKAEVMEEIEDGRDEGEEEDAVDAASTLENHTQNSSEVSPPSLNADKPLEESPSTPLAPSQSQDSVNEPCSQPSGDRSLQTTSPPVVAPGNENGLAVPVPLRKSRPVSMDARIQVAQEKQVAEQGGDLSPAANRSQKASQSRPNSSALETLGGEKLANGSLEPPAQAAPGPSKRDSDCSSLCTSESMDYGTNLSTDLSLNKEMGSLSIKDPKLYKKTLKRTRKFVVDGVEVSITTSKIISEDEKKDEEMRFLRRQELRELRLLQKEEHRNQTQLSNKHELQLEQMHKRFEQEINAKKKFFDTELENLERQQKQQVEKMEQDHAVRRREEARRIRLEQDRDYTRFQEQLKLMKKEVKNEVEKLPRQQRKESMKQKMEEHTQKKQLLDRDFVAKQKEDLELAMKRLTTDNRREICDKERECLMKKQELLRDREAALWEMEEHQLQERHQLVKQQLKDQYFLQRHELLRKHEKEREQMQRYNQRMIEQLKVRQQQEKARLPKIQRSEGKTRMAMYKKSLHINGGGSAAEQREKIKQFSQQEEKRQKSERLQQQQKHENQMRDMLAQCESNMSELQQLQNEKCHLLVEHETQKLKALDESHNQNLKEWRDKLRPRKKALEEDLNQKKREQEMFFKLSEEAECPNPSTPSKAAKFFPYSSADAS
High affinity nerve growth factor receptor (Homo sapiens), sequence (P04629 33-796 limits assumed): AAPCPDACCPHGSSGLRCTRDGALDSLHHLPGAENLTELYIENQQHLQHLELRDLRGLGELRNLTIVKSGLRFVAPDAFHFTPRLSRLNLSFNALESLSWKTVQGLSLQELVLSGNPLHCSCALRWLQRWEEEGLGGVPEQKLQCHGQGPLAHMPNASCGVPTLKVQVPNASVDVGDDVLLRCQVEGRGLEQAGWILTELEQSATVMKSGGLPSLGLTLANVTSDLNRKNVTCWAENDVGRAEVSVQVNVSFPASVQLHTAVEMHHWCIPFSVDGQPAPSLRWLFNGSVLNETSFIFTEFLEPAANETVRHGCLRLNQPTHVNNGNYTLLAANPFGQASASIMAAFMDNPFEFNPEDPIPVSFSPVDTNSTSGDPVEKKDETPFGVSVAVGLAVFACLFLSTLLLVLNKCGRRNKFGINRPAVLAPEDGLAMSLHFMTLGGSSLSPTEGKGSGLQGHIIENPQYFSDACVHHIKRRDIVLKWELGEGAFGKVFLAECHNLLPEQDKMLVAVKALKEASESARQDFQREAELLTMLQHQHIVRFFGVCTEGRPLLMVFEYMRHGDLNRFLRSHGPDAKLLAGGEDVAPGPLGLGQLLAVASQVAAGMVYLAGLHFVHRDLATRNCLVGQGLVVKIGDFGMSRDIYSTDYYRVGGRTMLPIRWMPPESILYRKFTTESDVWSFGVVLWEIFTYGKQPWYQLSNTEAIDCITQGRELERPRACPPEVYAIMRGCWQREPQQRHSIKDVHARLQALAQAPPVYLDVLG
BDNF/NT-3 growth factors receptor (Homo sapiens), sequence (Q16620 32-822 limits assumed): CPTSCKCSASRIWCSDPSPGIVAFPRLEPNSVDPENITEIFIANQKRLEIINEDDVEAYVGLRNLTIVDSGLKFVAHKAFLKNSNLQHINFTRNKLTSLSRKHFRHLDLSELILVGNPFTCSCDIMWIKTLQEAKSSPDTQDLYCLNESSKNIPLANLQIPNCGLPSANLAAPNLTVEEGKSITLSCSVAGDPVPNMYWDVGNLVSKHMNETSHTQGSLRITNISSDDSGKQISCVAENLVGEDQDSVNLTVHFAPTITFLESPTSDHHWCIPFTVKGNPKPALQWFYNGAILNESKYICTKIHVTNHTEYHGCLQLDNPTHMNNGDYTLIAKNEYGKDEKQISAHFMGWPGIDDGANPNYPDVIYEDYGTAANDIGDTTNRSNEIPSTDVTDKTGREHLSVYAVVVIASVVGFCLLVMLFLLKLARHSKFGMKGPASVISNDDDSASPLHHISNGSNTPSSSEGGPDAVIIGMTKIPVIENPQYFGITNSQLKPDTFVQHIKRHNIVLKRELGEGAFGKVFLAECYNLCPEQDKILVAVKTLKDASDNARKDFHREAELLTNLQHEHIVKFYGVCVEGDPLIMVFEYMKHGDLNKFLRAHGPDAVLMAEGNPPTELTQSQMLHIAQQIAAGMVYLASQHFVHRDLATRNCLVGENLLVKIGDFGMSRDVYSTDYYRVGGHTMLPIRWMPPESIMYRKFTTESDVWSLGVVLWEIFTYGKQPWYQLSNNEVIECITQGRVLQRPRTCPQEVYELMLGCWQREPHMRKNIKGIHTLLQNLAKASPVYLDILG

SMILES	inhibition [1]	inhibition [2]	inhibition [3]	inhibition [4]	inhibition [5]	inhibition [6]	inhibition [7]	inhibition [8]	inhibition [9]	inhibition [10]	inhibition [11]	inhibition [12]	inhibition [13]	inhibition [14]	inhibition [15]	inhibition [16]	inhibition [17]	inhibition [18]	inhibition [19]	inhibition [20]
COC(=O)Nc1nc2ccc(S(=O)(=O)c3ccc(NC(=O)Nc4cc(C(F)(F)F)ccc4F)cc3)cc2[nH]1	2.05%	0.88%	3.21%	1.98%	3.91%	2.55%	4.65%	-1.55%	10.5%	3.13%	8.25%	3.7%	7.15%	0.87%	14.1%	3.49%	10.6%	-0.09%	1.67%	2.49%
CN1CCC(n2cnc(-c3ccc(F)cc3)c2-c2ccnc(N)n2)CC1	3.59%	0.4%	6.74%	3.47%	8.74%	2.63%	6.31%	-2.21%	-7.5%	4.64%	7.96%	1.08%	7.37%	1.63%	1.25%	3.39%	5.28%	0.79%	5.37%	2.95%
CCc1nn2ncccc2c1-c1ccnc(NC2CC2)n1	2.38%	-0.25%	2.68%	1.72%	1.87%	3.61%	3.63%	-2%	6.05%	3.98%	14.8%	2.59%	17.4%	3.06%	24.8%	3.95%	8.22%	0.96%	3.67%	0.62%
Cc1ccc(O)cc1Nc1ccnc2cc(-c3ccccn3)ccc12	4.34%	1.78%	2.4%	3.76%	4.64%	42%	82.3%	-4.79%	7.97%	2.82%	17.7%	9.57%	43.9%	6.76%	60.6%	11.1%	47.6%	3.74%	26.4%	26.7%
COC(=O)c1sc(-n2cnc3cc(OC)c(OC)cc32)cc1OCc1ccccc1C(F)(F)F	3.03%	5.22%	14.9%	3.71%	16.9%	2.16%	7.15%	-1.4%	17.2%	4.18%	32.2%	13.9%	54.5%	5.23%	54.9%	6.81%	21.6%	-0.16%	3.42%	6.34%
O=C(Nc1n[nH]c2cc(-c3ccc(F)cc3)ccc12)C1CC1	4.23%	2.53%	5.87%	2.91%	7.26%	2.11%	3.11%	-5.76%	3.14%	2.98%	12.8%	2.7%	6.25%	0.6%	6.95%	3.84%	8.91%	1.48%	5.08%	20.1%
NS(=O)(=O)c1ccc(N/N=C2\C(=O)Nc3ccc4ncccc4c32)cc1	50.4%	21.5%	72%	26.7%	78.5%	5.15%	26.9%	7.29%	67.6%	27.3%	91.8%	20%	67.9%	15.8%	91.9%	4.44%	13.1%	11.7%	49.8%	44.4%
COc1ccc(-c2nn3ncccc3c2-c2ccnc(Nc3ccc4c(c3)OCCO4)n2)cc1	20.2%	1.61%	18.7%	-1.55%	6.72%	-0.79%	3.19%	-1.16%	11.6%	18.5%	63.2%	3.61%	17.4%	6.73%	46.8%	11.2%	55.1%	0.69%	4.16%	0.61%
